Screening results (PubChem BioAssay)
A selection: hits, their analogues and other compounds. The true share with any hit is near 8.7%.
VACV mCherry inh: vaccinia inhibition (mCherry reporter) | Vaccinia virus mCherry reporter infection, fluorescence | Potency, µM (top dose mostly 36.5 µM), hits mostly inhibitors | 310,000 compounds, 0.63% hits | AID 720579; calls by dose curve; tested in A549 cells; further: nearly all actives have a fitted effect of over 35% in size
Pf growth 48h: P. falciparum growth inhibition at 48 hours (one generation); Potency, µM (highest dose often 28.7 µM), hits mostly inhibitors; P. falciparum luciferase growth in erythrocytes, 48 h; 310,000 compounds, 5.9% hits
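In quantitative HTS format, infected erythrocytes bearing luciferase-reporter parasites were treated for a single generation at 37 C. Luminescence after adding detection reagent served as the growth measure.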
VACV Venus inh: vaccinia inhibition (Venus reporter). Vaccinia virus Venus reporter expression, fluorescence. Potency, µM (top dose mostly 36.5 µM), hits mostly inhibitors. 330,000 compounds, 0.46% hits. AID 720580; calls by dose curve; tested in A549 cells; further: nearly all actives have a fitted effect of over 30% in size
Pf growth 96h: P. falciparum growth inhibition at 96 hour, primary screen for plastid delayed-death inhibitors. 320,000 compounds, 6.9% hits. Potency, µM (highest dose often 28.7 µM), actives largely listed as inhibitors. P. falciparum luciferase reporter growth, 96 h. AID 504834
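Two-generation exposure (96 h) targets delayed-death phenotype. Reporter parasites carrying integrated firefly luciferase, in red cells at 2% hematocrit and 0.05% parasitemia final, kept at 37 C, 5% CO2; luminescence loss indicates inhibition.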
AMA1 RON2 block: AMA1-RON2 (P. falciparum) interaction inhibition. AlphaScreen AMA1-biotinylated RON2 peptide binding. Potency, µM (titrated, usually from 58.2 µM), most hits filed as inhibitors. 360,000 compounds, 0.2% hits. AID 720542; further: nearly all actives have a fitted effect of over 45% in size
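AMA1 (3D7) with his tag at 25 nM final met compounds first, then biotinylated RON2 peptide at 25 nM; detection used donor plus acceptor beads, 10 µg/mL apiece, read by AlphaScreen after 30 min at room temperature.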
A number is an active result; – = inactive; ? = inconclusive; · = no result shown; ! = a repeat was not active; [ ] = dose if it differs, or a comment. Unless noted, the call rests on the fitted dose curve; in most records, active means well fitted curve in the direction sought with a large enough effect; inconclusive means small, poorly fitted or top-dose-only effect, or another doubt; inactive means no such curve, though single readings can be large; an effect the other way counts as inactive or inconclusive.

SMILES	VACV mCherry inh	Pf growth 48h	VACV Venus inh	Pf growth 96h	AMA1 RON2 block
O=C(NCc1ccccn1)C1CCCN(Cc2cnn(-c3ccccc3)c2-n2cccc2)C1 (configuration not stated)	–	?	–	–	–
CCOc1cc(C(=O)Nc2cc(OC)cc(OC)c2)ccc1OCC(=O)N1CCOCC1	·	?	·	?	–
C/C(=C\c1ccc(N)cc1)c1nc2ccccc2[nH]1	·	–	·	–	–
CC(=O)c1ccc(NC(=O)CN(C)S(=O)(=O)c2cnc[nH]2)cc1	–	·	–	·	·
COc1ccc(C(=O)Nc2ccc(N3CCOCC3)cc2)cc1S(=O)(=O)N1CCOCC1	–	–	–	–	–
CCOC(=O)c1c(-c2ccccc2)csc1NC(=O)c1nc(SCC)ncc1Cl	–	·	–	·	·
COC(=O)c1c(NC(=O)c2cc3nc(-c4ccc(Br)cc4)cc(C(F)(F)F)n3n2)sc2c1CCCC2	–	·	–	·	·
O=C1CSC(c2cn(-c3ccccc3)nc2-c2cccs2)N1CC1CCCO1 (configuration not stated)	·	12µM	–	8.3µM	–
CCn1cc(C(=O)NCCCOC)c(=O)c2cc(S(=O)(=O)N3CCC(C)CC3)ccc21	–	–	–	–	–
COc1cc2c(cc1OC)C(COc1ccc3c(C)cc(=O)oc3c1)N(C(=O)c1ccc(C)c(C)c1)CC2 (configuration not stated)	–	·	–	·	·
COc1ccc(S(=O)(=O)N2CCN(C(=S)NCCc3ccccc3)CC2)cc1	–	4.1µM	–	?	–
CCC1CCC(C(=O)NC(CCSC)C(=O)NCCN(CC(C)C)CC(C)C)CC1 (configuration not stated)	–	–	–	15µM	–
CCCNC(=O)C(=O)NCC(c1ccc2c(c1)OCO2)N1CCOCC1 (configuration not stated)	–	·	–	·	·
O=C(N/N=C/C(Br)=C/c1ccccc1)c1ccncc1	·	10.4µM	·	14.7µM	–
Cc1[nH]c2c(ccc3ccccc32)c1C1C(CCN)C1(C)C (configuration not stated)	·	10µM	·	·	–
COCCCC/C(=N\OCCN)c1ccc(C(F)(F)F)cc1	–	?	–	12µM!	–
C=Cc1ccc(Cn2ccn(-c3ccc(F)c(F)c3)c(=O)c2=O)cc1	–	·	–	·	·
Cc1ccc(NC(=O)CSc2nnc(Cc3ccccc3)o2)cc1	–	–	–	12µM	–
N#Cc1cccc(NCC(=O)Nc2cccc(S(=O)(=O)N3CCCCC3)c2)c1	·	13µM	·	?	–
CC1CCN(CCCC(=O)c2ccc(F)cc2)CC1	·	–	·	?	·
CC(=O)Nc1cc(-c2cccnc2)cn2c(-c3cccc(C(F)(F)F)c3)cnc12	10µM	·	13µM	·	–
COc1cc(CCC(=O)NCc2ccc3c(c2)CCN3C(=O)c2ccccc2)cc(OC)c1OC	–	·	–	·	·
COc1ccc(S(=O)(=O)N(C)c2ccc(C(=O)N3CCOCC3)cc2)cc1OC	–	–	–	–	–
CN(CC(=O)Nc1ccc(F)c(F)c1F)C(=O)c1cc(-c2ccncc2)nc2ccccc12	–	?	–	?	–
Cc1ccc(Cn2cc(C(=O)c3ccc(F)cc3)c(=O)c3cc4c(cc32)OCCO4)cc1	–	–	–	12µM	–
SMILES	VACV mCherry inh	Pf growth 48h	VACV Venus inh	Pf growth 96h	AMA1 RON2 block
COc1cc(/C=C2\S/C(=N/S(=O)(=O)Cc3ccccc3)NC2=O)c([N+](=O)[O-])cc1OC	·	?	·	8.3µM	–
O=c1c2ccccc2sc2c(CO)ccc(NCCN3CCCCC3)c12	?	·	10µM	·	–
Cc1ccc(C)c(S(=O)(=O)N2CCN(C(=O)c3ccc(-n4cncn4)c([N+](=O)[O-])c3)CC2)c1	–	?	?	11.7µM	–
CC(=O)OC1CC2C(C)(C)C(=O)C=C[C@]2(C)C2CC[C@@]3(C)C(c4ccoc4)OC(=O)C4O[C@@]43[C@]12C (some centres not stated)	–	·	–	·	·
CCCCCNS(=O)(=O)c1cc(C)ccc1OC	–	–	–	11.7µM	–
Cc1n[nH]c(=S)n(/N=C/c2cccc([N+](=O)[O-])c2)c1=O	–[7.34 µM]	1.7µM	–[7.34 µM]	?	–
COc1ccc2nc(-c3ccccc3)cc(C(=O)OCC(=O)N3CC(C)OC(C)C3)c2c1 (configuration not stated)	·	12µM	·	?	–
CCOC(=O)C1CCCN(C(=O)c2ccc(Cn3c(=S)[nH]c4cc(C(=O)OC)ccc4c3=O)cc2)C1 (configuration not stated)	–	?	–	12µM	–
COc1ccc2nc(-c3ccccc3)cc(C(=O)OCC(=O)N3CCCCC3)c2c1	·	12µM	·	?	–
